# Compound activity: PubChem, National Center for Advancing Translational Sciences (NCATS)
# This is a sample that favours compounds with a hit; in the whole collection about 1.6% have one here.
# gsp antagonist – antagonists of gsp mutant (McCune-Albright syndrome). 340,000 tested, 0.4% active. Potency, µM (doses to about 76.9 µM), for the others: at the highest dose activity change, negative = inhibition, hits mostly inhibitors. gsp-mutant cells, cAMP HTRF, 30 min; calls by dose curve; cell line not stated here;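 also: intracellular cAMP measured with PDE inhibitor Ro 20-1724 present during compound exposure; % is scaled to controls: 0 for no effect and ±100 for the full control effect; nearly all actives have a fitted effect of over 65% in size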
#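 Cells, 2000/well, grown 16–24 h in DMEM 10% FBS with 0.5 mg/ml G418, then compounds plus […] (300 uM addition stock), 30 min at 37C. cAMP read by HTRF (cAMP-d2 and anti-cAMP antibody-K in lysis buffer) after 30 min RT.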
# FUS yeast rescue – rescues growth of FUS-expressing yeast; S. cerevisiae FUS-expressing, growth rescue, OD600, 24 h; Potency, µM (series often up to 76.6 µM), hits mostly activators; 390,000 tested, 0.24% active;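 also: plate controls were DMSO vehicle for no effect and reference control for full effect; nearly all actives have a fitted effect of over 55% in size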
#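 Steps: raffinose overnight preculture; dilution to OD 0.005 in 2% galactose minimal medium; compound addition (concentration series); 24hr at 30C, 99% humidity; absorbance read at 600 nm.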
# gsp ag – agonists of gsp mutant (McCune-Albright syndrome); 340,000 tested, 0.13% active; AID 624287; gsp mutant cells, cAMP HTRF, 30 min; Potency, µM (series often up to 76.9 µM), for the others: top-dose activation (cAMP increase), most hits filed as activators; active = well fitted activation curve with a large enough effect; inconclusive = small, poorly fitted or top-dose-only effect, or another doubt; inactive = no such curve, though single readings can be large or run the other way; cell line not stated here;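 also: phosphodiesterase inhibitor Ro 20-1724 added with compounds to block cAMP breakdown; nearly all actives have a fitted effect of over 60% in size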
#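 Cells stably selected in G418 were plated at 2000/well, grown 16-24 hr, then given compounds in DMSO with the PDE inhibitor […] (300 uM solution added) for 30 min at 37C; cAMP was read by HTRF.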
# ALOX12 inh – blocks human arachidonate 12S-lipoxygenase; P18054; purified 12hLO, xylenol orange hydroperoxide absorbance; Potency, µM (top dose mostly 108 µM), inactives show top-dose activity change, negative = inhibition, most hits filed as inhibitors; 580,000 tested, 1.1% active; also: % is scaled to controls: 0 for no effect and ±100 for the full control effect
# Target sequence (P18054 whole entry, looked up): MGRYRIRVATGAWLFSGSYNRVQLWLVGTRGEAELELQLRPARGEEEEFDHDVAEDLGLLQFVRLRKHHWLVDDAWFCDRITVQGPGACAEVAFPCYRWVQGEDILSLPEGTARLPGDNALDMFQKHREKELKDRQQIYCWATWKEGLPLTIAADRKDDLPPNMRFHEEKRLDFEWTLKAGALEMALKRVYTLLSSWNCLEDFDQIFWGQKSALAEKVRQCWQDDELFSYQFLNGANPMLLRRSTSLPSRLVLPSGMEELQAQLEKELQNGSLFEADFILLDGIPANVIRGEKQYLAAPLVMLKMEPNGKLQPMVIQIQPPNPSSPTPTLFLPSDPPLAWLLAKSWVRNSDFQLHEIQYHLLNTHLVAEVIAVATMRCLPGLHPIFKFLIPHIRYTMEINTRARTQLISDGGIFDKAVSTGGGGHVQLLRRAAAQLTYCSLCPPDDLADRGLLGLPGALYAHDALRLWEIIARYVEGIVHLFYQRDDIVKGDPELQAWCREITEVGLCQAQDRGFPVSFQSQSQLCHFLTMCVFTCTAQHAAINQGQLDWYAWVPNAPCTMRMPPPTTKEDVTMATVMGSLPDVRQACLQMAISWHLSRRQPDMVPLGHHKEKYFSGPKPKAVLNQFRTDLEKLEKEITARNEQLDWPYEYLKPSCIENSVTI
#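 Purified human 12hLO (150 nM final) in 25 mM Hepes, 0.01% Triton X-100, pH 7.0 was preincubated 15 min at room temperature with compound. Then 40 uM arachidonic acid was added, 30 min. Hydroperoxide was read by Fe-XO absorbance ratio 573/405 nm.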
# Mito fusion yeast – mitochondrial division inhibition or fusion activation; AID 485298; 320,000 tested, 0.23% active; S. cerevisiae fusion-defective mutant growth rescue, CellTiterGlo 48 h; Potency, µM (series often up to 46.1 µM), inactives show top-dose growth rescue (activation), most hits filed as activators; also: % of control where 0% means no effect; nearly all actives have a fitted effect of over 45% in size
#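 Luminescent cell viability in 1536-well qHTS format served as the measure of rescued growth in ts fusion-mutant S. cerevisiae cultured on non-fermentable YPEG for 48 hours at 37C.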
# Starred values were filed as active, the others as inactive; i = inactive; ? = inconclusive; . = not tested or not shown; [ ] = another dose, or the depositor's remark. Unless noted, calls follow the shape of the dose curve; as a rule, active = well fitted curve in the direction sought with a large enough effect; inconclusive = small, poorly fitted or top-dose-only effect, or another doubt; inactive = no such curve, though single readings can be large; an effect the other way counts as inactive or inconclusive. Potency is read from the fitted curve at half-maximal effect.
SMILES,gsp antagonist,FUS yeast rescue,gsp ag,ALOX12 inh,Mito fusion yeast
COc1ccc(NC(=O)c2ccccc2Oc2ccccc2)c(OC)c1,-6.4%,i,-2.2%,-7.0%,-2.7%
O=S(=O)(c1ccc(Br)s1)N1CCC(n2c(C(F)(F)F)nc3cccnc32)CC1,.,.,.,-12.8%,.
O=C(Cc1ccccc1)NCC(=O)NNC(=O)c1nn(-c2ccccc2)c(=O)c2ccccc12,.,.,.,22.6%,.
CNC(=O)[C@@H]1CN(Cc2ccc(C#N)cc2)C[C@H]1COC,.,.,.,1.7%,.
COc1ccc(/C=C2\SC(=O)N(CCC(=O)Nc3ccc(S(=O)(=O)Nc4nccs4)cc3)C2=O)cc1,-18.9%,i,0.1%[15.4 µM],?,-0.8%
COc1ccccc1NC(=O)c1ccccc1Oc1ccccc1,5.62µM*,i,-6.6%,-1.8%,-1.3%
CC(C)=CCN1CCN(Cc2nc(-c3ccc(F)cc3)cs2)CC1CCO (stereo not given),8.1%,i,24.6%,-12.8%,-6.5%
CC(C1CC1)N(Cc1ccc(C(N)=O)cc1)C1CC1 (stereo not given),.,.,.,5.1%,.
COc1ccc(-c2noc([C@@H]3CCCN3C(=O)c3ccc(C#N)cc3)n2)cc1OC,.,.,.,25.1µM*,.
CCc1ccccc1N1CSC2=C(C#N)C(c3ccccc3F)CC(=O)N2C1 (stereo not given),-7.8%,i,-46.1%,3.16µM*,7.4%
COC1CN(c2cccc(F)c2)C12CCN(C(=O)c1cnc(C)cn1)CC2 (stereo not given),.,.,.,20.8%,.
Cc1ccc(C2=[N+]([O-])C3(CCCC/C3=N\O)N(O)C2(C)C)o1 (stereo not given),.,.,.,8.5%,.
CC1CCCCC12NC(=S)N(c1ccccc1)N2 (stereo not given),4.7%,i,-23.8%[15.4 µM],5.01µM*,1.6%
COCCOc1ccc2c(n1)CCN(C(=O)c1nn(C)c3ccccc13)C2,.,.,.,33.2%,.
O=C(c1ccc(=O)[nH]c1)N(c1ccccc1)C(CCc1ccccc1)c1nc2ccccc2[nH]1 (stereo not given),.,i,.,-14.8%,.
CNc1cccc(-c2c(OC)cccc2OC)n1,.,i,.,4.6%,.
CCOC(=O)c1ccc(Nc2c(C(=O)OCC)cnc3c(Cl)cccc23)cc1,.,.,.,17.5%,.
Cc1cc(N2CCOCC2)nc2ccc(NC(=O)CCC(=O)N3CCCCC3)cc12,-1.1%,i,6.8%,0.0%,-3.3%
COc1ccccc1Nc1nc(-c2ccc3c(c2)CCC(=O)N3)cs1,.,.,.,10µM*,.
CC1CCN(S(=O)(=O)c2ccc3nc(Nc4ccc(C#N)cc4)ccc3c2)CC1,.,i,.,?,.
CCNC(=O)c1cc(OC)cc(OC)c1,.,.,.,-20.0%,.
O=C(O)c1ccc(-n2cc(-c3cc4ccccc4oc3=O)[nH]c2=S)cc1,7.7%,i,-5.2%[15.4 µM],31.6µM*,1.8%
CC1CCN(S(=O)(=O)c2ccc(NC(=S)NC(=O)c3ccc(Cl)cc3)cc2)CC1,9.1%,i,?,14.1µM*,-2.9%
Cc1cccc(NC(=O)CC2CCCN(c3cnn(CC4CC4)c(=O)c3)C2)c1 (stereo not given),.,.,.,19.3%,.
Cc1ccc(C(=O)N2CCN(c3nnc4c(Cl)cccn34)CC2)cc1F,.,.,.,77.4%,.
SMILES,gsp antagonist,FUS yeast rescue,gsp ag,ALOX12 inh,Mito fusion yeast
O=C(O)c1cc2c(ccc3ccccc32)oc1=O,.,.,.,-28.9%,5.2%
CCOC(=O)C1=C(O)/C(=C\c2ccc(CNS(=O)(=O)c3ccc(Br)cc3)o2)N=C1C,?,.,-11.3%,44.7µM*,-6.3%
Cc1ccc(C(=O)O)cc1NC(=S)NC(=O)c1ccc(-c2ccc(Cl)cc2)o1,-15.8%,i,?,2µM*,8.8%
CCNC(=O)C(C)NC(=O)c1cc2ccc(OC)cc2nc1C (stereo not given),.,.,.,-12.7%,.
COC(=O)[C@]12C[C@H](CC(=O)NCc3ccc(OC)c(OC)c3)C(=O)N(CCC3=CCCCC3)C1=C[C@H](C1CCCC1)O[C@@H]2C,.,14.1µM*,.,.,.
COc1ccc2c(c1)[nH]c1c(N3CCSCC3)ncnc12,28.2µM*,i,-8.8%[15.4 µM],9.8%,-3.5%
Cc1ccc(NS(=O)(=O)c2ccc(NC(=O)CSc3ccc(Cl)cc3)cc2)c(C)c1,-11.6%,i,?,31.6µM*,2.5%
Cn1ncc(CN2CCc3nc(-c4ccc(F)cc4F)[nH]c3C2)c1C1CC1,.,.,.,120.2%,.
Clc1ccccc1-c1ncc2ccccn12,-3.2%,i,5.6%[15.4 µM],22.4µM*,-3.7%
O=C(NC(=S)Nc1ccc(-c2ccccc2)cc1)c1ccccc1,-8.0%,i,13.4%,?,.
CCn1ncc(CN(C)C(=O)c2c(C)oc3c2CN(Cc2ccc(OC)cc2)CC3)c1C,.,.,.,4.7%,.
O=C(O)c1cccc(NC(=S)N/N=C/c2ccccc2OCc2ccc(Br)cc2)c1,?,i,?,15.8µM*,-4.9%
Cc1ccccc1Nc1n[nH]c(=S)s1,.,i,-16.2%,?,.
COc1ccc(S(=O)(=O)Nc2cccc3c2O[C@H](CN(C)S(=O)(=O)c2ccccc2)[C@@H](C)CN([C@H](C)CO)C3=O)cc1,-9.4%,15.8µM*,.,?,.
N#Cc1ccccc1COc1ccccc1C#N,.,.,.,1.8%,.
CCOC(=O)CN(CC)Cc1ccco1,.,.,.,3.1%,.
COc1ccc(N2CCN(C(=O)c3ccc4c(c3)NC(=O)C(CSCc3ccccc3F)N4)CC2)cc1 (stereo not given),.,?,-11.5%,4.47µM*,.
CCc1nnc(NC(=O)CSc2nc(-c3ccccc3)nc3ccccc23)s1,18.8%,i,7.94µM*,17.0%,-2.2%
CC(C)c1ccc(CNc2nc(NCC3CC3)nc3ccsc23)cc1,.,i,.,50.1µM*,.
COc1ccc(CCNC(=S)NC(=O)c2ccccc2)cc1OC,?,i,-7.0%,?,-6.7%
CCN(CC)CCC=C(c1cccs1)c1cccs1,-9.2%,i,-34.7%[15.4 µM],50.1µM*,.
O=C(Nc1ncc(-c2cccc(F)c2)c2c1OCC2)c1ccc(Cl)cc1,.,.,.,21.8%[176 µM],.
O=[N+]([O-])c1ccc(-c2nc(Nc3cccc(O)c3)c3ccccc3n2)cc1,28.2µM*,i,?,?,4.7%
CCCCn1c(N)c(N(C)C(=O)c2ccc(-c3ccccc3F)o2)c(=O)[nH]c1=O,.,.,.,-0.3%,.
COC(=O)c1ccc(C2Nc3ccc(/C(C)=N/NC(=O)C(OC)c4ccccc4)cc3C3C=CCC32)cc1 (stereo not given),-10.7%,4.47µM*,3.3%,?,-1.8%
Cn1c(COc2ccc(C(C)(C)C)cc2)n[nH]c1=S,.,.,.,35.5µM*,.
COC(=O)[C@]12C[C@H](CC(=O)N3CCSCC3)C(=O)N(Cc3ccc(Cl)cc3Cl)C1=C[C@H](C(C)(C)C)O[C@@H]2C,.,.,.,0.0%,.
